Where “and” joins values, the source holds several entries; their conditions need not be identical. Equal values may be shown once. The panel holds about 83,000 compounds, 20% with a hit somewhere; the sample as a whole holds those more often.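 How to read the values: 0–100, growth inhibition (40 = 60% inhibited); 0, no net growth; -100 to 0, cell death (-40 = 40% of starting cells died; -100 = all dead).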
Key:
Test in all cases: NCI-60 one-dose screen, 48 h (100 = growth as untreated, 0 = no growth, -100 = all killed)
Details in all cases: 10 µM unless noted; active = growth percent below 10; inactive = the rest
T-47D breast = tested on: T-47D breast
BT-549 breast = tested on: BT-549 breast
MDA-MB-435 melanoma = tested on: MDA-MB-435 melanoma
SW-620 colon = tested on: SW-620 colon
MCF7 breast = tested on: MCF7 breast
HCT-116 colon = tested on: HCT-116 colon
HCC-2998 colon = tested on: HCC-2998 colon
KM12 colon = tested on: KM12 colon

Measured: growth

CC(C)(C)OC(=O)CC1(O)CCCCC1
inactive: T-47D breast 99.8% | BT-549 breast 110% | MDA-MB-435 melanoma 102% | SW-620 colon 103% | MCF7 breast 101% | HCT-116 colon 102% | HCC-2998 colon 106% | KM12 colon 107%

CCCCCCCCCCCCCCCCC(=O)O
inactive: T-47D breast 104% | BT-549 breast 112% | MDA-MB-435 melanoma 109% | SW-620 colon 105% | MCF7 breast 93.9% | HCT-116 colon 101% | HCC-2998 colon 96.8% | KM12 colon 105%

CC(C)=NOC(C)C(=O)O (stereo unspecified)
inactive: T-47D breast 107% | BT-549 breast 98% | MDA-MB-435 melanoma 97.2% | SW-620 colon 103% | MCF7 breast 97% | HCT-116 colon 95.7% | HCC-2998 colon 100% | KM12 colon 114%

CCN(CC)CCNC(=O)c1ccc(NCN2C(=O)NC(c3ccccc3)(c3ccccc3)C2=O)cc1
inactive: T-47D breast 117% and 95.2% | BT-549 breast 107% and 120% | MDA-MB-435 melanoma 94.6% and 103% | SW-620 colon 105% and 106% | MCF7 breast 98.4% and 94.6% | HCT-116 colon 104% and 95.1% | HCC-2998 colon 102% and 125% | KM12 colon 106% and 101%

CN(C)C(=N)N=C(N)N
inactive: T-47D breast 90.5% and 102% | BT-549 breast 80.2% and 156% | MDA-MB-435 melanoma 109% and 124% | SW-620 colon 108% and 105% | MCF7 breast 96.7% and 146% | HCT-116 colon 108% and 98.3% | HCC-2998 colon 115% | KM12 colon 100% and 108%

CCC(C)(O)CCC(C)(O)CC (stereo unspecified)
inactive: T-47D breast 96% | BT-549 breast 107% | MDA-MB-435 melanoma 111% | SW-620 colon 112% | MCF7 breast 92.4% | HCT-116 colon 101% | HCC-2998 colon 87.7% | KM12 colon 103%

O=C(c1ccccc1)C1(Br)CCCCC1
inactive: T-47D breast 94.7% | BT-549 breast 105% | MDA-MB-435 melanoma 105% | SW-620 colon 105% | MCF7 breast 96% | HCT-116 colon 104% | HCC-2998 colon 101% | KM12 colon 104%

CC(NC(=O)CCl)c1ccccc1 (stereo unspecified)
inactive: T-47D breast 103% | BT-549 breast 95.3% | MDA-MB-435 melanoma 99.7% | SW-620 colon 96.4% | MCF7 breast 94% | HCT-116 colon 97.6% | HCC-2998 colon 106% | KM12 colon 105%

CC1(C)CC(=O)NC1=O
inactive: T-47D breast 91.5% | BT-549 breast 104% | MDA-MB-435 melanoma 94.9% | SW-620 colon 107% | MCF7 breast 93.6% | HCT-116 colon 96.5% | HCC-2998 colon 102% | KM12 colon 102%

CC1OS(=O)OC1C (stereo unspecified)
inactive: T-47D breast 93% | BT-549 breast 105% and 104% | MDA-MB-435 melanoma 99.3% and 101% | SW-620 colon 105% and 98.3% | MCF7 breast 91.2% and 93.9% | HCT-116 colon 105% and 102% | HCC-2998 colon 99.3% and 118% | KM12 colon 107% and 97.5%

CSc1nc(N)c(N)c(N)n1
inactive: T-47D breast 97.2% | BT-549 breast 101% | MDA-MB-435 melanoma 112% | SW-620 colon 104% | MCF7 breast 105% | HCT-116 colon 86.5% | HCC-2998 colon 109% | KM12 colon 104%

CCOC(=O)C1=C(C)NC(C)=C(C(=O)OCC)C1
inactive: T-47D breast 90.1% and 116% | BT-549 breast 110% and 93.7% | MDA-MB-435 melanoma 95.4% and 97.6% | SW-620 colon 91.9% and 96.9% | MCF7 breast 102% and 115% | HCT-116 colon 140% and 87.3% | HCC-2998 colon 114% and 87.1% | KM12 colon 96.8% and 113%

Source: PubChem BioAssay (NCI)
